19 molecules from PubChem BioAssay AID602371 (National Center for Advancing Translational Sciences (NCATS), 2012) can be followed below.

Results filed as inconclusive are left out. Calls of active or inactive are those of the source. Calls come from the whole dose curve; as a rule, active = well fitted inhibition curve with a large enough effect; inconclusive = small, poorly fitted or top-dose-only effect; inactive = flat fitted curve, though single readings scatter.

The assay can be described thus: qHTS Assay for Inhibitors of Bacillus subtilis Sfp phosphopantetheinyl transferase (PPTase): SAR in B subtilis 168. The settings on record: Bacillus subtilis 168 growth inhibition. An excerpt: The covalent attachment of a phosphopantetheinyl (4'-PP) arm to a variety of synthases and other proteins is a key posttranslational protein modification. The 4'-PP is installed on the proteins post-translationally from coenzyme A (CoA) on a conserved serine residue by action of phosphopantetheinyl transferase (PPTase) enzymes. Phosphopantetheinylation is essential for synthase activity, and removal of the PPTase gene precludes natural product synthesis in microorganisms, or in the case of fatty acid biosynthesis, renders the organism unviable. PPTase enzymes belong to a distinct structural superfamily. Within bacteria, these enzymes are grouped into two classes based upon primary structure, the AcpS-Type and Sfp-Type PPTases.
Sfp-type PPTases, corresponding to an activator of surfactin production in Bacillus subtilis, are responsible for modifying type I polyketide and nonribosomal peptide synthases of prokaryotes. Sfp-type PPTases are responsible for the activation of a variety of pathogen-associated virulence factors. Among these compounds are toxins such as mycolactone from Mycobacterium ulcerans, siderophores such as vibriobactin from Vibrio cholerae or mycobactin from Mycobacterium tuberculosis, as well as the mycolic acids which form the waxy cell wall of Mycobacteria. The biosyntheses of these natural products are considered attractive targets for drug design.
In search of small molecule Sfp-PPTase inhibitors, a fluorescence quenching assay was developed for detection of Bacillus subtilis Sfp-PPTase enzymatic activity in a miniaturized high-throughput format. The consensus ybbr acceptor peptide […] was N-terminally labeled with Black Hole Quencher-2 (BHQ-2) and used in combination with rhodamine-labeled coenzyme A as a co-substrate.
Phosphopantetheinyl transfer is a process essential to cellular viability and maintenance. Cell-permeable and stable compounds acting as PPTase inhibitors are anticipated to be antimicrobial agents in organisms with complimenting genotypes. […] This experiment evaluated a series of test compounds for antimicrobial activity with B. subtilis 168 (genotype: acpS+ and sfp-), a strain that contains a frameshift mutation in the sfp locus and thus requires a functional AcpS gene product for viability. [Mootz HD, 2001] This strain is expected to be sensitized to cell-permeable AcpS inhibitors, and insensitive to Sfp inhibitors.
NIH Chemical Genomics Center [NCGC]
NIH Molecular Libraries Probe Centers Network [MLPCN]
Assay Submitter (PI): Michale Burkart, University of California, San Diego
Bacillus subtilis 168 is maintained on lysogeny broth (LB) solidified by the addition of 1.5% w/v agar. Single colonies were used to LB medium (2 mL) and shaken overnight at 30 deg C. In the morning, this culture (100 uL) was used to seed a fresh LB medium (10 mL) and was shaken at 30 degC until the culture OD600 reached 0.5. This culture was diluted 1:100 in fresh LB medium to provide the inoculum below.
Bacterial susceptibility.
LB medium (2 uL) is dispensed into wells of a sterile white 1536-well plate. Test compounds (23 nL) prepared as serial dilutions in DMSO are added to the plate by pintool transfer. Innoculum (2 uL) is added, the plates are covered with a vented Kalypsys assay lid and incubated at 30 deg C. After 5 h, Bac-Titer Glo (4 uL; Promega Corp, Madison, WI) is added to the plates. They are incubated 10 minutes at room temperature and then the luminescence detected in a ViewLux multimodal plate reader.
For `Cc1ccnc(NC(=S)N2CC3CN(c4cccc(C(F)(F)F)c4)CC3C2)c1` (centres undefined), the Potency is 8.35 µM (active).

For the molecule `Cc1cc(C)nc(NC(=S)N2CCN(c3cc(Br)cc(C(F)(F)F)c3)CC2)c1`, the Potency was 16.7 µM (active).

Consider `Cc1cc(C)nc(NC(=S)N2CCN(c3ccc(Cl)cc3Cl)CC2)c1`, for which the Potency is 33.2 µM (active).

On to `S=C(Nc1cc(Cl)ccn1)N1CCN(c2cccc(Cl)c2Cl)CC1`, for which the Potency is 16.7 µM (active).

As for `COc1ccnc(NC(=S)N2CCN(c3cccc(Cl)c3Cl)CC2)c1`, the Potency is 13.2 µM (active).

`Cc1cc(C)nc(NC(=S)N2CCN(c3ccc(Cl)c(Cl)c3)CC2)c1`: the Potency was 37.3 µM (active).

`Cc1ccnc(NC(=S)N2CCCN(c3cccc(C(F)(F)F)c3)CC2)c1`: the Potency was 11.8 µM (active).

For the molecule `Cc1ccnc(NC(=S)N2CC3CN(c4ncc(C(F)(F)F)cc4Cl)CC3C2)c1` (centres undefined), the Potency is 16.7 µM (active).

Take `Cc1ccnc(NC(=S)N2CCN(c3cccc(N(C)C)c3)CC2)c1`: the Potency was 46.9 µM (active).

`FC(F)(F)c1cc(N2CCN(C(=S)Nc3cc(Cl)ccn3)CC2)cc(C(F)(F)F)c1`: the Potency was 6.63 µM (active).

Take `FC(F)(F)c1cccc(N2CCN(C(=S)Nc3cc(C(F)(F)F)ccn3)CC2)c1`: the Potency is 16.7 µM (active).

With `Cc1ccnc(NC(=S)Nc2cccc(C(F)(F)F)c2)c1`, the Potency was 18.7 µM (active).

Turning to `Cc1cc(C)nc(NC(=S)N2CCN(c3ccc([N+](=O)[O-])cc3Cl)CC2)c1`, the Potency was 14.8 µM (active).

Take `CSC(Cc1ccc(Cl)cc1)C(=O)Nc1ccc(Cl)cc1C(=O)O` (centres undefined): the Potency was 23.5 µM (active).

For `COc1ccnc(NC(=S)N2CCN(c3ncc(C(F)(F)F)cc3Cl)CC2)c1`, the Potency is 18.7 µM (active).

Regarding `Cc1ccnc(NC(=S)N2CCN(c3cc(C(F)(F)F)cc(C(F)(F)F)c3)CC2)c1`, the Potency was 14.8 µM (active).

`Cc1ccnc(NC(=S)N2CCN(c3cccc(C(F)(F)F)c3)CC2)c1`: the Potency was 14.8 µM (active).

Consider `Cc1cc(C)nc(NC(=S)N2CC3CN(c4ccc(Cl)cc4C(F)(F)F)CC3C2)c1` (centres undefined), for which the Potency was 11.8 µM (active).

Take `COc1ccnc(NC(=S)N2CCN(c3ccc(Cl)cc3Cl)CC2)c1`: the Potency was 16.7 µM (active).
